Experiment [1] can be described thus: NCI Yeast Anticancer Drug Screen. Data for the rad50 strain (AID 155).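 Also: 0% = growth of vehicle-only cultures of the same strain.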 The note with it: S. cerevisiae rad50 strain growth inhibition; at 50.0 µM; stronger effect = higher value. A digest of the protocol: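 Cells are treated with compound, grown, and their growth is then scored against vehicle-only cultures of the same repair-deficient yeast strain.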
Experiment [2] in a line: NCI Yeast Anticancer Drug Screen. Data for the mec2-1 strain (AID 157). To be noted: S. cerevisiae mec2-1 strain, at 50.0 µM, stronger effect = higher value. In a few lines:
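Strain: mec2-1 (DNA repair/cell cycle alteration). Compound exposure, then growth measured; inhibition expressed relative to vehicle.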

The nature of experiment [3]: NCI Yeast Anticancer Drug Screen. Data for the sgs1 mgt1 strain (AID 161).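 Also: 0% = growth of cultures given vehicle only.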 To be noted: S. cerevisiae sgs1 mgt1 strain, at 50.0 µM, stronger effect = higher value. A digest of the protocol:
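Test agents were incubated with a DNA-repair-mutant yeast strain. Growth was then read and compared against vehicle-treated controls.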

Experiment [4] is described as follows: NCI Yeast Anticancer Drug Screen. Data for the cln2 rad14 strain (AID 165).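 Also: 0% = growth equal to vehicle treated cultures.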 To be noted: S. cerevisiae cln2 rad14 strain, at 50.0 µM, stronger effect = higher value. A digest of the protocol:
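Compounds are applied to the cln2 rad14 yeast strain, and growth is then compared with that of vehicle-treated cultures to give inhibition.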

A short description of experiment [5]: NCI Yeast Anticancer Drug Screen. Data for the bub3 strain (AID 167). The note with it: S. cerevisiae bub3 mutant strain, at 50.0 µM, stronger effect = higher value. In a few lines: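 Part of a panel of yeast mutants defective in DNA damage repair or cell cycle regulation. Each strain is grown with compound, and inhibition is calculated relative to solvent-treated cultures.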

Experiment [6] is described as follows: NCI Yeast Anticancer Drug Screen. Data for the mlh1 rad18 strain (AID 175). The note with it: S. cerevisiae mlh1 rad18 strain growth inhibition; at 50.0 µM; stronger effect = higher value. In a few lines:
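Read-out is yeast growth inhibition, calculated against vehicle-only controls. The compound was applied to a strain engineered with DNA damage repair alterations.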

About 79,000 compounds went through this panel and 15% of them were active in at least one assay; those are over-represented in the sample as a whole. Unmarked numbers belong to inactive results. The source made the active and inactive calls. Rule as the data show it: active = growth inhibition above about 70%; inactive = the rest.

Regarding `OCC(O)Cn1cnc2c(NO)ncnc21` (stereo not given), the growth inhibition in experiment [1] was -18.2%; in experiment [2], -20.8%; in experiment [3], -8%; in experiment [4], -15.2%; in experiment [5] it was 4.85%; in experiment [6], 11.1%.

Take `O=P(c1ccccc1)(c1ccccc1)C(O)c1ccncc1` (stereo not given): the growth inhibition in experiment [1] is 1.8%; in experiment [2], -17.2%; in experiment [3], -0.15%; in experiment [4], 10.9%; in experiment [5] it was -23%; in experiment [6] it was -10.9%.

In the case of `CCCCCCCCCCOc1ccc(C=NC/C=C/c2ccc(CC)cc2)cc1`, the growth inhibition in experiment [1] is -19.4%; in experiment [2], -13.8%; in experiment [3], -13.7%; in experiment [4] it was -50.8%; in experiment [5], -1.2%; in experiment [6], -23.4%.

As to `Cc1ccc(NC(=S)N2CCCC2)cc1`, the growth inhibition was 5.9% in experiment [1]; -12.9% in experiment [2]; -18.8% in experiment [3]; -94.2% in experiment [4]; -13.4% in experiment [5]; -0.7% in experiment [6].

As to `CC(C)CCOC(=O)c1ccc(C(C)C)cc1`, the growth inhibition is 7.65% in experiment [1]; 9.85% in experiment [2]; -0.35% in experiment [3]; -17.7% in experiment [4]; 46.6% in experiment [5]; 5.3% in experiment [6].

For `Nc1ncc2c(ncn2CC(O)CO)n1` (stereo not given), the growth inhibition in experiment [1] was -24.6%; in experiment [2] it was -2.5%; in experiment [3], -1.55%; in experiment [4] it was 4.65%; in experiment [5] it was -3%; in experiment [6], -3.25%.

Regarding `c1ccc(N/N=C2/CSCc3ccccc32)cc1`, the growth inhibition in experiment [1] is 93.2% (active); in experiment [2], 68.8%; in experiment [3], 91.5% (active); in experiment [4], 74.2% (active); in experiment [5], 80.8% (active); in experiment [6], 94.4% (active).

Turning to `CCOC(=O)c1c(C)[nH]c(C2=NCCC2)c1C`, the growth inhibition in experiment [1] is -8.7%; in experiment [2], 5.3%; in experiment [3], 1.7%; in experiment [4], -55.9%; in experiment [5], 2.95%; in experiment [6], -5.95%.

With `CC=C1C(C(=O)O)C1C(=O)O` (stereo not given), the growth inhibition in experiment [1] is 16.9%; in experiment [2] it was 20.8%; in experiment [3], -5.2%; in experiment [4], -23.2%; in experiment [5] it was 15.3%; in experiment [6], -4.4%.

As to `O=C(NC(=O)c1cn(CCN(CCO)C(=O)NCCCCCCNC(=O)N(CCO)CCn2cc(C(=O)NC(=O)OCc3ccccc3)c(=O)[nH]c2=O)c(=O)[nH]c1=O)OCc1ccccc1`, the growth inhibition was -2.5% in experiment [1]; 7.05% in experiment [2]; -18.9% in experiment [3]; -23.9% in experiment [4]; 0.9% in experiment [5]; -17.9% in experiment [6].

In the case of `Cc1cc(C)c(OCC(O)CO)c(C)c1` (stereo not given), the growth inhibition in experiment [1] was 2.45%; in experiment [2], -26.1%; in experiment [3], 14.7%; in experiment [4], -10.1%; in experiment [5], 5.9%; in experiment [6] it was -8.8%.

In the case of `O=C1CSC2=NC3=C(COC/C3=C\c3ccc(Br)cc3)C(c3ccc(Br)cc3)N12` (stereo not given), the growth inhibition in experiment [1] was 7.05%; in experiment [2], 14.3%; in experiment [3] it was 39.1%; in experiment [4] it was 18.9%; in experiment [5] it was 33.6%; in experiment [6] it was 33.1%.

With `O=C(Nc1ccc(C2=NCCN2)c(O)c1)c1ccc(C(=O)Nc2ccc(C3=NCCN3)c(O)c2)cc1`, the growth inhibition is 32.6% in experiment [1]; 3.95% in experiment [2]; 23.2% in experiment [3]; 36.2% in experiment [4]; 7.5% in experiment [5]; 28.6% in experiment [6].

`C=CCCC(C)N(C(=O)OC(C)(C)C)S(=O)(=O)c1ccc(C)cc1` (stereo not given): the growth inhibition in experiment [1] is 16.6%; in experiment [2], -13.2%; in experiment [3], 4.85%; in experiment [4] it was -9.3%; in experiment [5], -4%; in experiment [6] it was 0.45%.

As to `C/C(=N\O)c1cccs1`, the growth inhibition in experiment [1] is 3.8%; in experiment [2] it was -4.05%; in experiment [3], -6%; in experiment [4], -8.9%; in experiment [5], -0.25%; in experiment [6] it was -1.4%.

As to `Cc1cc(C)cc(C(C)C)c1`, the growth inhibition was -15.4% in experiment [1]; -4.35% in experiment [2]; -22.9% in experiment [3]; 5.95% in experiment [4]; -11.6% in experiment [5]; -6.95% in experiment [6].

Take `Cc1cc2ncn(CO)c2cc1C`: the growth inhibition is -4.5% in experiment [1]; -0.2% in experiment [2]; 18.8% in experiment [3]; -7.4% in experiment [4]; 20% in experiment [5]; 0.75% in experiment [6].

In the case of `CN=C1c2ccccc2C(=O)c2c1c(O)n(-c1ccccc1)c2O`, the growth inhibition in experiment [1] is 27.9%; in experiment [2], 15.3%; in experiment [3] it was 20.9%; in experiment [4], 21.5%; in experiment [5] it was 29.4%; in experiment [6] it was 36.8%.

For `COC(=O)c1nsc(OC)c1Cl`, the growth inhibition in experiment [1] is 22.1%; in experiment [2], -11.5%; in experiment [3], 15.8%; in experiment [4], 8.7%; in experiment [5], 23.6%; in experiment [6], 50.4%.

For the molecule `Cc1cc(=O)[nH]c(NNC(C#N)c2ccccc2O)n1` (stereo not given), the growth inhibition in experiment [1] was -19.3%; in experiment [2], -27.9%; in experiment [3] it was -22.1%; in experiment [4], -12%; in experiment [5], 1.5%; in experiment [6], -34.8%.

Source of the values: PubChem BioAssay (NCI).
